This note sets out measurements from ChEMBL document CHEMBL4513216, “Probing the Open Global Health Chemical Diversity Library for Multistage-Active Starting Points for Next-Generation Antimalarials” (ACS Infect Dis, 2020).

Hit rate of the full screen: of about 68,000 compounds, about 2,700 (4%) showed an effect of 50% or more. This is one part of a sample in which strong results are shown more often than they occur.

The assay concerns Plasmodium berghei. As to the kind of experiment: Screen against P. berghei liver stage (PbLuc), transformed with Luciferase, at 2uM. It is filed as functional, HepG2. The note with it: tested at 2 uM.
Consider `Cc1ccnn1CCCNC(=O)C1CCN(S(C)(=O)=O)CC1`, for which the INHIBITION is -11.34%.

Turning to `Cc1sc2nc(CCN)nc(N3CCS(=O)(=O)CC3)c2c1C`, the INHIBITION is on record as 60.04%. `COc1cc(N2CCC3(CC2)OCC(=O)NC3C)ncn1` (stereo not drawn): the INHIBITION is -7.03%. On to `CC(O)(CNC(=O)c1c(F)cccc1Cl)C1CC1` (stereo not drawn), for which the INHIBITION was -21.74%. As for `CSCCC(=O)NS(=O)(=O)c1ccc2c(c1)OCCO2`, the figure is -14.75%. As for `CC(C)Oc1ncccc1CNC(=O)N1CCOCC1`, the INHIBITION was determined as -10.84%. For the compound `O=C(Cc1ccc2c(c1)CCC2)N1CCCC(n2cccn2)C1` (stereo not drawn), the INHIBITION stood at -0.71%.

Regarding `CC(C)n1nc(CN2CCCC2)c2c1CN(CC1CC1)CC2`, the INHIBITION is -29%. With `CCOC(=O)Cc1csc(NC(=O)c2cc(=O)c(OC)c[nH]2)n1`, the INHIBITION was -5.51%. For the compound `COCCC1COC2(CCN(C(=O)c3ccccc3)CC2)C1` (stereo not drawn), the INHIBITION is recorded as -40.63%. Regarding `Cn1cnnc1SC1CCc2ccccc2NC1=O` (stereo not drawn), the INHIBITION was 21.31%.

As to `Cc1nc(CNC(=O)NC2CCCN(c3ncccn3)C2)cs1` (stereo not drawn), the INHIBITION is recorded as 30.96%. For the compound `CC(C)CNC(=O)c1ccc2c(=O)n(-c3ccccc3)cnc2c1`, the INHIBITION is on record as 43.75%. As for `CCOc1ccc(S(=O)(=O)N(CCOC)Cc2ccncc2)cc1F`, the figure is 60.35%; as for `COCC(=O)N1CCC(c2csc(NC(C)=O)n2)CC1`, -2.2%; as for `O=C1CCC2(CCCN(C(=O)Cc3ccccn3)C2)N1` (stereo not drawn), 29.85%. As for `CC(C)(C)NS(=O)(=O)c1cc(NC(=O)C2CC2)ccc1F`, the figure is 62.51%. Take `Cc1nc(C)n(CC2CCCN2CC(=O)NCCC2=CCCCC2)n1` (stereo not drawn): the INHIBITION is 24.17%. Turning to `Cc1c(CN2C[C@@H](O)[C@H](Oc3cccc(F)c3)C2)cnn1C`, the INHIBITION stood at 55.32%. As for `O=C1CCC2(CCC(NC3CCOC3)CC2)N1Cc1ccccc1` (stereo not drawn), the figure is 35.34%; as for `NCCn1cc(C(=O)NCc2ccccc2Cn2cccn2)nn1`, 62.3%.

With `COc1cc(C(=O)NC(C)C)nc2c(C)cc(F)cc12`, the INHIBITION was 35.91%. Consider `Cc1ncsc1CCN(C)C(=O)c1ccc(Cn2cnnn2)cc1`, for which the INHIBITION is reported as 89.46%. As for `O=C(NCCc1cccs1)[C@]12COC[C@H]1CN(C1CCOCC1)C2`, the figure is 17.24%.

For `Cn1c2ccc(F)cc2c2ncn(CCN3CCOCC3)c(=O)c21`, the INHIBITION stood at -2.5%. As for `CN1C[C@H](O)[C@]2(CCN(Cc3ccc(F)c(F)c3)C2)S1(=O)=O`, the INHIBITION is 6.4%.

As for `Cc1ccc([C@@]2(O)CC[C@@H]3CN(S(=O)(=O)c4cn(C)nc4C)C[C@@H]32)cc1`, the INHIBITION was 55.74%.

For the compound `Cc1cnn(CCNCc2nc(-c3ccccn3)no2)c1`, the INHIBITION is 13.36%. The figure for `CCC(=O)NCCc1cc(N2CCN(C(C)=O)CC2)nc(C2CC2)n1` is -28.81%.

For `CC(Cn1cccn1)n1cnc2cccc(Cl)c2c1=O` (stereo not drawn), the INHIBITION is recorded as 33.52%. Consider `Cc1ncccc1-c1cc2cccnc2n1CCCNC(=O)C(C)(C)C`, for which the INHIBITION was 24.98%. The figure for `O=C(NCC1CC1)C1CN(Cc2cccs2)Cc2ccnn2C1` (stereo not drawn) is 23.53%.

`Cc1cnc(NC2CCN(CC(=O)Nc3ccccc3)CC2)nc1C`: the INHIBITION was determined as 76.82%. In the case of `CC(C)OCCSCc1nnc(-c2cccc(F)c2)o1`, the INHIBITION was found to be 55.39%. For the compound `COc1ccc(C(C(=O)O)N2CCC(Cn3cccn3)CC2)cc1F` (stereo not drawn), the INHIBITION is 15.46%. The figure for `COC(=O)c1cc(C(=O)N2CCN(C)CC2)n(-c2ccccc2)n1` is 15.4%.

With `CN(Cc1cn2c(n1)CN(Cc1ccc(F)cc1)CC2)Cc1ccco1`, the INHIBITION was 9.98%. Regarding `COc1cc(C(=O)N2CC(Oc3ccccc3Cl)C2)ccn1`, the INHIBITION was found to be 14.88%.

For `Cc1cccc(CSc2nnc(C)n2CC(N)=O)c1`, the INHIBITION is 20.41%. Consider `CCCN(CC(=O)OC)C(=O)c1sc(C)nc1C`, for which the INHIBITION came to -1.29%.

`Cc1cc2c(cc1Cl)C=CC1(CCN(C(=O)N3CCOCC3)CC1)O2`: the INHIBITION was determined as 57.47%. The figure for `Cc1ccccc1CS(=O)(=O)CC(=O)N(C)Cc1ccccc1F` is -38.35%; for `CCCN1C[C@@H]2CC[C@H]1CN(Cc1ccc(-n3cccn3)cc1)C2` it is 47.25%. The figure for `O=c1cccnn1CC1CN(Cc2ccsc2)Cc2nccn2C1` (stereo not drawn) is -0.51%; for `O=C(O)[C@@H]1CN(C(=O)c2ccc(O)cc2)C[C@H]1c1cccc(F)c1` it is 38.65%.

`O=C(NCCN1CCOCC1)c1cnc(Cc2ccc(F)cc2)s1`: the INHIBITION turned out to be -42.16%. On to `Cc1ccc(C2CSCCN2CCS(C)(=O)=O)cc1` (stereo not drawn), for which the INHIBITION is reported as 38.67%. The figure for `OCCOCc1n[nH]c2c1CN(Cc1ccccn1)C2` is 2.69%; for `Cc1ncsc1C(=O)NC1CCN(c2ncccc2C#N)CC1` it is -4.58%.

For `CC(C)NC(=O)N1CCN(CC2CC2)CC2(CC(=O)N(C)C2)C1` (stereo not drawn), the INHIBITION turned out to be 49.9%.

Regarding `Cc1cc(NC(=O)CN2CCCC2c2noc(C)n2)n(C)n1` (stereo not drawn), the INHIBITION amounted to 50.76%. The figure for `Cc1ccc(Oc2c(F)cccc2OC[C@@H](N)CC(C)C)cc1` is 16.01%; for `COCCCNS(=O)(=O)c1cc(C)sc1C` it is -11.76%; for `c1cnc(NCc2cncc3c2CCN(Cc2ccsc2)C3)nc1` it is 46.11%. The figure for `Cc1nc(C)n(CC2CCCN2CC(=O)Nc2cc(C)on2)n1` (stereo not drawn) is -1.02%; for `CCN1CCC(CNC(=O)C2(c3ccc(F)cc3)CC2)C1` (stereo not drawn) it is 20.41%. As for `COc1ccnc(N2CCN(C(=O)N3CCOCC3)CC2)n1`, the INHIBITION is reported as 58.05%.

Regarding `CC(=O)NCC(=O)N1CCCC1c1ccc(CN2CCOCC2)cn1` (stereo not drawn), the INHIBITION is 26.22%. As for `CC(C)(C)c1cc(C[C@H]2CNCC[C@H]2CC(=O)N2CCCCC2)no1`, the figure is -13.88%. As for `O=C(c1ccccn1)N1C[C@@H]2OCC(=O)N(CC3CCCCC3)[C@@H]2C1`, the INHIBITION is listed as 56.16%. For the compound `Cc1nn(C)c(C)c1-c1cnc(C2CCCN(C)C2)cn1` (stereo not drawn), the INHIBITION is on record as 22.81%. The figure for `Cc1cc(F)ccc1NS(=O)(=O)c1cc2c(c(C(=O)O)c1)OCCO2` is -1.02%; for `CCc1nc(C2CCCN(C(=O)C3=NN(CC)C(=O)CC3)C2)no1` (stereo not drawn) it is 53.19%; for `O=C(COCCOc1ccccc1)NC1CCN(c2ccccn2)CC1` it is 21.79%.

With `Cn1c(CS(=O)(=O)Cc2ccc(Cl)cc2)cc(=O)n(C)c1=O`, the INHIBITION is on record as 26.34%. As to `Cc1nccc([C@@H]2C[C@@H]3CCN(S(=O)(=O)N(C)C)C[C@H]3O2)n1`, the INHIBITION was 54.16%. As for `Cc1noc(C)c1CN1CCn2cc(CNc3ccccn3)nc2C1`, the figure is 6.07%; as for `CC(C)c1n[nH]c(C(=O)Nc2cc[nH]n2)c1Br`, 11.18%. Regarding `CC(C)c1cccc(CSc2nnc(CN3CCCC3=O)o2)n1`, the INHIBITION is listed as -12.97%. For the compound `COCCN(Cc1ccoc1)S(=O)(=O)c1ccc(F)c(C)c1`, the INHIBITION is on record as -10.1%.

`CCn1cc(S(=O)(=O)NCC(OC)c2cccc(Cl)c2)cn1` (stereo not drawn): the INHIBITION is on record as 31.78%. With `CCN(CC)S(=O)(=O)CC(=O)Nc1ccsc1`, the INHIBITION worked out at 64.08%. The figure for `CSC1(CNC(=O)N(C)Cc2ccc(C)s2)CCOCC1` is -18.99%; for `Cc1cnc(N2CCc3c(CNc4ccnc(C)n4)cncc3C2)nc1` it is -25.4%; for `COc1nn(C)cc1C(=O)NCC(OC)c1ccccc1C` (stereo not drawn) it is 24.09%. Regarding `CC1CN(CCC(=O)NCCc2cccnc2)Cc2ccccc2O1` (stereo not drawn), the INHIBITION is 52.3%. The figure for `CSc1ncccc1C(=O)NCCC(O)c1ccco1` (stereo not drawn) is 14.45%. As for `CSCCNC(=O)c1coc(COc2ccc(F)cc2)n1`, the INHIBITION was 1.88%. Regarding `c1cn(Cc2ccc(N3CCCN(C4CCCC4)CC3)nc2)cn1`, the INHIBITION is 4.63%.

`CN(C)CCCN(CCC#N)C(=O)Nc1ccc2[nH]ccc2c1`: the INHIBITION is reported as -28.09%. As for `O=C(Nc1ccc(I)cc1C(=O)NCCN1CCOCC1)c1ccco1`, the figure is -54.79%; as for `COc1ccc(NC(C)=O)cc1OCc1cccnc1`, 5.44%. For `FC(F)(F)Cn1ccnc1CN1CCCC1c1noc(C2CC2)n1` (stereo not drawn), the INHIBITION is reported as -2.7%. With `CCc1ncncc1C(=O)NCCNS(=O)(=O)c1ccc(C)cc1`, the INHIBITION turned out to be -41.64%. Take `Cc1ccccc1C(=O)NC1CCN(c2cnn(C)c2)C1=O` (stereo not drawn): the INHIBITION is listed as 52.08%.

Turning to `Cn1cc(C(=O)NCc2cn3c(n2)CN(Cc2ccncc2)CC3)cn1`, the INHIBITION is reported as 12.38%.

Turning to `Cc1cc(NC(=O)CN2CCCC2c2c(C)nn(C)c2C)on1` (stereo not drawn), the INHIBITION stood at 26.76%. As for `Cn1ccc(CN2CCC(CC(=O)NC3CCCC3)CC2)cc1=O`, the figure is -17.37%; as for `O=C(COCc1ccccc1)Nc1ccccn1`, 62.51%; as for `CCOC(=O)CC(c1ccc(OC)cc1)c1c(O)n[nH]c1C` (stereo not drawn), -43.9%.

As for `CS(=O)(=O)NCCNCc1ccc(Br)s1`, the INHIBITION is listed as 21.24%. For the compound `CC(C)c1nnc(NC(=O)CCC(=O)NCC2CCCO2)s1` (stereo not drawn), the INHIBITION is 4.39%. As for `CN(C)CCN1CCO[C@H]2CCN(C(=O)c3cccs3)CC[C@@H]21`, the INHIBITION is 33.11%. As for `Cn1cc(C(=O)NCCc2ccc(OC3CCCC3)cc2)ccc1=O`, the figure is -25.78%; as for `CC(C#N)NS(=O)(=O)c1ccc2c(c1)N(C)CCC2` (stereo not drawn), -95.81%; as for `CC(C)Oc1ncc(C(=O)N2CCC(N(C)C)CC2)cc1Cl`, 55.36%. The figure for `CCn1ccnc1CN1CCN(c2ncnc3ccsc23)CC1C` (stereo not drawn) is -115.54%; for `COc1ccc(-c2cc(C3CCOC3)c(C#N)c(N)n2)cn1` (stereo not drawn) it is 7.64%. The figure for `c1ccc(-c2nc(CCNC3CCOC4(CCOCC4)C3)no2)cc1` (stereo not drawn) is 58.53%; for `CC(C)(C)c1cnc(CN2CCC(CN3CCOCC3)CC2)o1` it is -10.87%; for `c1cncc(-c2noc(CN3CCCC3Cn3cccn3)n2)c1` (stereo not drawn) it is 5.59%. As for `COc1cccc(C2CC(=O)Nc3c2c(=O)n(C)c2ncnn32)c1` (stereo not drawn), the INHIBITION is given as 15.49%.

For the compound `O=C(C1CC1)N1CCC2(CCN(Cc3cccc(F)c3)CC2)CC1`, the INHIBITION is given as 27.05%. As for `Cc1ccc(CCNc2ncc(C)c(-c3ccnn3C)n2)s1`, the figure is -33.54%.

Consider `Fc1ccc2c(c1)nc1n2[C@@H](CNCc2nccs2)COC1`, for which the INHIBITION was found to be 61.42%. As for `O=C(c1ccc(S(=O)(=O)N2CCSCC2)cc1)N1CCC(O)C1` (stereo not drawn), the figure is -57.76%; as for `Cc1ccccc1CSCCn1nc2ccccn2c1=O`, 6.3%. With `CCn1cc(CNCC(c2ccc(C)s2)N2CCOCC2)cn1` (stereo not drawn), the INHIBITION was 8.33%.
